Results filed as inconclusive are left out. A call without a number means that no potency is given here. Activity calls are given as the source filed them. Calls follow the shape of the dose curve; as a rule, active = well fitted cell-killing curve with a large enough effect; inconclusive = small, poorly fitted or top-dose-only effect, or effect the other way; inactive = no such curve, though single readings can be large or run the other way.
Assay: Quantitative High-Throughput drug screen in 47 multiple myeloma cell lines against the NCATS MIPE library collection: JJN3_DSMZ cell viability assay (AID 1918966; also: nearly all actives have a fitted effect of over 50% in size)
Settings: JJN3 myeloma cells viability, CellTiter-Glo ATP, 48 h; series mostly up to 45.8 µM
Procedure, shortened: (§1)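 Inhibition of cell viability is measured here. Each line was plated at 500 cells per well, treated with MIPE 4.0 drugs, kept 48 hours at 37C, then assayed for ATP content by CellTiter-Glo luminescence.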
Potency is read from the fitted curve at half-maximal effect.

Compound	Potency
COc1cc2c(cc1O)CCC1C2CC[C@@]2(C)C1CC[C@@H]2O (some centres undefined)	8330 nM (active)
CCCNC(=O)[C@H]1O[C@H]1C(=O)N[C@H](C(=O)N1CCC[C@@H]1C(=O)OC)C(C)CC (some centres undefined)	2960 nM (active)
CNC(=O)c1cccc(-c2ccc3c(N4CCOC[C@H]4C)nc(N4CCOC[C@H]4C)nc3n2)c1	74.3 nM (active)
CON=C(C(=O)N[C@@H]1C(=O)N2C(C(=O)O)=C(CSC(=O)c3ccco3)CS[C@H]12)c1csc(N)n1	inactive
C[C@@H](NCc1cc2ccccc2[nH]1)c1cccc2ccccc12	inactive

Assay: Quantitative High-Throughput drug screen in 47 multiple myeloma cell lines against the NCATS MIPE library collection: H1112_PLB cell viability assay (AID 1918967; also: nearly all actives have a fitted effect of over 30% in size)
Settings: H1112 myeloma cells viability, ATP luminescence, 48 h; series mostly up to 45.8 µM
Procedure, shortened: as §1

Compound	Potency
Nc1cccc2c1C(=O)N(C1CCC(=O)NC1=O)C2=O (centres undefined)	inactive
CC(C)[C@H](CO)Nc1nc(Nc2cccc(Cl)c2)c2ncn(C(C)C)c2n1	26400 nM (active)
N#Cc1cc(NC(=O)Nc2nnc(-c3ccncc3)s2)ccc1-c1cn[nH]c1	inactive
COc1cc(OC)c(NC(=O)Nc2cc(C)on2)cc1Cl	inactive
COC(=O)[C@@H]1[C@H]2C[C@@H]3c4[nH]c5ccccc5c4CCN3C[C@@H]2CC[C@@H]1O	inactive
C#Cc1cccc(Nc2ncnc3cc(OCCOC)c(OCCO)cc23)c1	1870 nM (active)
C[N+](C)([O-])CCNc1ccc(NCC[N+](C)(C)[O-])c2c1C(=O)c1c(O)ccc(O)c1C2=O	inactive
C=C1CCC2[C@](C)(CO)C(O)CC[C@]2(C)C1CC=C1C(=O)OCC1O (some centres undefined)	inactive
O=C1c2c(O)cccc2[C@@H]([C@@H]2O[C@H](CO)[C@@H](O)[C@H](O)[C@H]2O)c2cc(CO)cc(O)c21	inactive

Source: PubChem BioAssay (NCATS)
